Screens from PubChem.
In the library only some 3.3% were active in any assay of this set; here they are far more common.
GBA mod: human lysosomal glucosylceramidase modulation. P04062. purified enzyme, resorufin glucoside fluorescence (screen aimed at inhibitors), 20 min. Potency, µM. 48,000 tested, 1.1% active. AID 360; in the data active = potency below about 15 µM; inconclusive = mostly about 16 µM to 33 µM;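 note: the screen sought inhibitors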
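Compounds titrated against 0.2 nM normal enzyme, 30 uM resorufin beta-D-glucopyranoside substrate, citrate/phosphate buffer with taurocholate and tween-20, pH 5.9. Reaction ran 20 min at room temperature; fluorescence (Ex 548/Em 600) gave AC50.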
FLuc inh: inhibitors of firefly luciferase. Potency, µM (series often up to 57.1 µM), actives largely listed as inhibitors. 72,000 tested, 2.2% active. AID 411. purified firefly luciferase, luminescence, 8 min. P08659; note: nearly all actives have a fitted effect of over 40% in size
Target sequence (P08659 whole entry, looked up): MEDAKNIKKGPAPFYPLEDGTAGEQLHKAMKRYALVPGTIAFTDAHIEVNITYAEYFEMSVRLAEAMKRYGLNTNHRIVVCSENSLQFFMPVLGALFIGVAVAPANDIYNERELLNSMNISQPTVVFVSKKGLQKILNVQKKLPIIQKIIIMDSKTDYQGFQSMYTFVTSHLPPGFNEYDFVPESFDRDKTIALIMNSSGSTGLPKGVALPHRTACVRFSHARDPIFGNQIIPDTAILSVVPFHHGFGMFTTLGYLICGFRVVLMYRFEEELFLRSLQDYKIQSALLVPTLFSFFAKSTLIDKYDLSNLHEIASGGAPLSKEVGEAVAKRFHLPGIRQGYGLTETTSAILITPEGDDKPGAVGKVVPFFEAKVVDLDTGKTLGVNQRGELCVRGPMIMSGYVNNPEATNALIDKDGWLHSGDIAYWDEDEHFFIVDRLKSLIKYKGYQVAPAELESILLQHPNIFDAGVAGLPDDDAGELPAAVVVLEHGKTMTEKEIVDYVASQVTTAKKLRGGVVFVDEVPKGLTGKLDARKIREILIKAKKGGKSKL
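Firefly luciferase (PKLight detection mix) with 10 uM ATP in pH 7.2 imidazole buffer (KCl, MgCl2, Tween 20, BSA). Compounds tested across a concentration series (qHTS). Luminescence read after 8 min at ambient temperature.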
Ub-GFP proteasome: proteasome inhibitors stabilizing ubiquitin-GFP reporter; Ubiquitin-GFP reporter cells, proteasome inhibition, GFP fluorescence; response scale: untreated = 0%, 10 µM MG-132 = 100%; Potency, µM (titrated, usually from 45.9 µM), most hits filed as activators; 67,000 tested, under 10 active; AID 526; active = well fitted activation curve with a large enough effect, not every such curve was filed as active; inconclusive = small, poorly fitted or top-dose-only effect, or another doubt; inactive = no such curve, though single readings can be large or run the other way
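Proteasome blockade was scored as a rise in GFP-expressing U2OS cells carrying a ubiquitin(G76V)-GFP construct, imaged after 4 hr compound treatment at 37 °C across a 46 uM–2.9 nM series.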
GFP derepression: derepresses silenced GFP locus in mouse C127i cells; mouse C127i GFP locus derepression, cytometry, 30 h; Potency, µM (series often up to 46.1 µM); 68,000 tested, 0.09% active; AID 597
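Murine C127i mammary cells carrying a silenced, stably integrated CMV-driven GFP reporter were treated with compound for 30 hours at 37 C. After PBS washes, GFP-positive cells were counted by laser-scanning microplate cytometry.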
HBB splice mod: hemoglobin beta splicing modulation. HBB splicing reporter cell assay, activation; EGFP reporter with mutant IVS2-654 intron; response scale: normalised to 500 nM splice-correcting PNA. Potency, µM (doses to about 46.1 µM), usual class: activators. 65,000 tested, 0.06% active
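HeLa cells stably expressing EGFP interrupted by mutant beta-globin intron 2 (IVS2-654), 500/well in 2% FCS. Treated with compound for 2 days at 37C. Splicing correction scored as total well GFP intensity (488 nm excitation, 500-520 nm emission); 500 nM antisense PNA served as control.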
PK Bst: modulators of Bacillus stearothermophilus pyruvate kinase. purified pyruvate kinase, luminescence ATP production; ribose 5-phosphate activator present at AC10. 51,000 tested, 1.2% active. Potency, µM. AID 361; in the data active = potency below about 11 µM; inconclusive = mostly about 12 µM to 25 µM;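 the screen sought inhibitors and activators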
Hits are given with their value; n = inactive; u = inconclusive; x = no result given; ! = not active in a repeat; [ ] = dose if it differs, or a comment. Unless noted, calls come from the whole dose curve; as a rule, active = well fitted curve in the direction sought with a large enough effect; inconclusive = small, poorly fitted or top-dose-only effect, or another doubt; inactive = no such curve, though single readings can be large; an effect the other way counts as inactive or inconclusive.

SMILES	GBA mod	FLuc inh	Ub-GFP proteasome	GFP derepression	HBB splice mod	PK Bst
c1cncc(CNc2ncncc2-c2ccc3c(c2)OCO3)c1	x	n[2.29 µM]	n	n[9.22 µM]	n	x
O=C(NCc1ccco1)c1cc2ccccc2c(=O)o1	n	n	n	n	n	n
Nc1ccc2oc(-c3ccccc3Cl)nc2c1	x	3.2µM	x	n	x	3
CN(C)S(=O)(=O)c1ccc2nc(NC(=O)c3cccnc3)sc2c1	n	13µM	n	n	n	n
NC(=O)c1ccc(-c2ccc(Br)cc2)o1	n	n	n	n	n	5.1
CCc1cccc2c3c([nH]c12)[C@](CC)(CC(=O)O)OCC3	x	n	n	n	n	x
O=C(O)C1CCN(c2nc(-c3ccccc3)nc3c2oc2ccccc23)CC1	n	n	x	n	n[0.369 µM]	7.4
Nn1c(-c2cccs2)nc2sc3c(c2c1=O)CCCC3	n	15.8µM	n	n	n	u
O=C1c2ccccc2NC(c2ccc3c(c2)OCCO3)N1c1ccc2c(c1)OCCO2 (stereo not given)	n	20µM	n	n	n[1.84 µM]	x
CCOC(=O)C1CCN(c2nc(-c3ccccc3)nc3c2oc2ccccc23)CC1	7.4	n	n	n	n	n
Cn1c(SCC(=O)N2CCOCC2)nnc1-c1ccc(Cl)cc1Cl	x	n	x	n	x	n
COc1ccc(CCN(C)CCC[C@@](C#N)(c2cc(OC)c(OC)c(OC)c2)C(C)C)cc1OC	x	n	n	n	n	x
O=C(c1cc(C(F)(F)F)cc(C(F)(F)F)c1)N1CCC[C@@]2(CCN(c3ccccc3)C2)C1	x	n[11.4 µM]	n	n[9.22 µM]	n	x
O=c1c2c(nc3nc(CCc4ccccc4)[nH]n13)CCC2	n	n	n	n	n	n
CCN1CCN(Cc2ccc(NC(=O)Nc3ccc(OC)cc3)cc2)CC1	x	n	n	x	n	x
NS(=O)(=O)c1ccc(CCNC(=O)NC2(C(F)(F)F)Oc3ccccc3O2)cc1	14	n	n	u	n	n
Oc1ccc(-c2nc(-c3ccc(F)cc3)c(-c3ccncc3)[nH]2)cc1	x	1.26µM!	n	n	n	x
O[C@H](C[C@@H]1CCCCN1)c1ccc2c(c1)oc1ccccc12	x	n[11.4 µM]	n[9.17 µM]	1.26µM	n[9.22 µM]	x
Cc1ccc(S(=O)(=O)N[C@@H](CCc2ccccc2)CC(=O)C(C)(C)C)cc1	x	n[11.4 µM]	x	x	n[9.22 µM]	x
CCCn1c(-c2ccc(F)cc2)nc2c(NCCN3CCOCC3)nc(C)nc21	x	x	n	x	n	x
CN(C(=O)c1c(O)c2ccccc2n(C)c1=O)c1ccccc1	x	25.1µM	n	n	x	x
CC1CCc2nc(NC(=O)C3CCCO3)sc2C1 (stereo not given)	n	12.6µM	n	n	n	n
COc1ccc(NC(=O)C=C(C)C)cc1Cl	n	20µM	n	n	n	x
COc1ccc(-c2cc(CCCC(=O)NCCc3ccc(OC)cc3OC)no2)cc1	n	n	x	n	n[0.369 µM]	n
Nc1ccc2oc(-c3cc(Br)ccc3Cl)nc2c1	x	n	x	n	x	x
SMILES	GBA mod	FLuc inh	Ub-GFP proteasome	GFP derepression	HBB splice mod	PK Bst
O=C(c1cc(-c2ccncc2)nc2ccccc12)N1CCN(c2ccccn2)CC1	n	n	n	n	n[1.84 µM]	n
NC(N)=[N+]1CCc2ccccc2C1	x	n	n	n	n	x
O=C(CN1C(=O)CCC1=O)Nc1nc(-c2nc3ccccc3s2)cs1	x	12.6µM	n	x	n	x
O=c1cnc2cncnc2n1Cc1ccccc1Cl	x	n[11.4 µM]	n	n[9.22 µM]	n	x
O=C(OCc1c(Cl)cccc1Cl)c1cccnc1	n	n	n	n	n	9.23
CCc1cc2c(nc1CC)CCN(CC/C(C)=N/O[C@@H](C)c1cn([C@H](CO)Cc3ccccc3)nn1)C2	x	n[11.4 µM]	x	x	n[9.22 µM]	x
COc1ccc(NC(=O)c2cc3ccccn3n2)cc1	x	6.31µM	n	n	n	x
COCCn1c(=O)c(-c2cccs2)nc2cnc(N3CCOCC3)nc21	x	n[11.4 µM]	n	n[9.22 µM]	n	x
COC(=O)c1ccc(NC(=O)c2sc3nc(-c4ccccc4)cn3c2C)cc1	u	n	n	n	n	n
O=C(Nc1ccc(N2CCCCC2)c(Cl)c1)c1ncn[nH]1	n	10µM	n	n	x	x
CCOC(=O)c1cnc(SCC(=O)N2CCN(c3ccccc3)CC2)nc1N	n	n	n	n	n	n
CC(C)Cn1nc(NC(=O)C(C)(C)C)c2cc3ccccc3nc21	x	n	x	n	x	n
CCCn1c(NCc2cccc(OC)c2O)nc2ccccc21	n	n	n	n	n	n
O=C(O)Cn1c(=O)oc2cc(S(=O)(=O)N3CCOCC3)ccc21	x	n	n	x	n	x
O=C(O)CCC(=O)c1ccc2c(c1)OCCO2	x	n	n	x	n	x
COc1cccc(C(=O)Nc2ccc(NC(=O)C3CC3)cn2)c1	n	7.94µM	n	n	n	x
COc1cccc(C(=O)Nc2ccc(C(=O)O)cc2)c1	n	n	n	n	n	n
O=C(Nc1ccc2c(c1)OCCO2)c1ccc(CN2CCOCC2)cc1	u	15.8µM	n	n	x	x
Clc1ccc(-c2nnc(SCc3ccon3)o2)c(Cl)c1	n	7.94µM	n	n	n	10.2
CS(=O)(=O)c1ccc2nc(NC(=O)c3ccco3)sc2c1	x	4µM	n	x	n	x
CCOCC(=O)Nc1nc2ccc(OC)cc2s1	n	u	n	n	n	x
